According to PubChem BioAssay AID1159580 (chemical genetic matrix, 2015):
“And” between values parts separate entries of the source, which are not always exact repeats. Equal entries are not always repeated. Among all 5,500 compounds or so, about 2,000 (36%) were called active. About 18% were inconclusive and are not listed. No stated cut-off is given here; in the data, active means normalized growth mostly below about 0.91 (no sharp cut-off); inconclusive means no clear call, values can overlap the other calls; inactive means mostly above about 0.92. This is one part of the list.

Assay: chemical genetic growth profiling, strain panel (AID 1159580);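 further: tested at 20 µM; growth read once vehicle control cultures reached saturation at 30 °C; 1 = growth at the plate median or of vehicle wells; lower values mean less growth of the strain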
Details: growth OD

Measured: normalized growth

CNC1(C)C2CCC(C2)C1(C)C (stereo unspecified)
active: S. cerevisiae deletion strains, locus YOR231W, strain MKK1, hits give low values 0.824
inactive: S. cerevisiae deletion strains, locus YJR075W, strain HOC1, hits give low values 1 and 1.01 | S. cerevisiae deletion strains, locus YKL009W, strain mrt4, hits give low values 1.03 | S. cerevisiae deletion strains, locus YKL068W, hits give low values 0.989 | S. cerevisiae deletion strains, locus YKL085W, strain MDH1 (second series), hits give low values 1.02 | S. cerevisiae deletion strains, locus YKL085W, strain MDH1, hits give low values 1.02 | S. cerevisiae deletion strains, locus YKL160W, strain elf1, hits give low values 0.97 | S. cerevisiae deletion strains, locus YKL190W, strain CNB1, hits give low values 0.977 | S. cerevisiae deletion strains, locus YKR001C, strain vps1, hits give low values 0.997 | S. cerevisiae deletion strains, locus YKR026C, strain gcn3, hits give low values 1 | S. cerevisiae deletion strains, locus YKR091W, strain srl3, hits give low values 1 | S. cerevisiae deletion strains, locus YLL001W, strain dnm1, hits give low values 0.948 | S. cerevisiae deletion strains, locus YLL026W, hits give low values 0.996 | S. cerevisiae deletion strains, locus YLL041C, strain sdh2, hits give low values 0.988 | S. cerevisiae deletion strains, locus YLR027C, strain aat2, hits give low values 0.996 | S. cerevisiae deletion strains, locus YLR039C, strain RIC1, hits give low values 0.959 | S. cerevisiae deletion strains, locus YLR058C, strain SHM2, hits give low values 0.979 | S. cerevisiae deletion strains, locus YLR102C, strain apc9, hits give low values 0.981 | S. cerevisiae deletion strains, locus YLR113W, strain HOG1, hits give low values 0.934 | S. cerevisiae deletion strains, locus YLR221C, strain rsa3, hits give low values 0.976 | S. cerevisiae deletion strains, locus YLR258W, strain gsy2, hits give low values 1.02 | S. cerevisiae deletion strains, locus YLR262C, strain YPT6 (second series), hits give low values 1 | S. cerevisiae deletion strains, locus YLR262C, strain YPT6, hits give low values 0.934 | S. cerevisiae deletion strains, locus YLR268W, strain sec22, hits give low values 0.965 | S. cerevisiae deletion strains, locus YLR320W, strain mms22, hits give low values 0.982 | S. cerevisiae deletion strains, locus YLR330W, strain CHS5, hits give low values 0.987 | S. cerevisiae deletion strains, locus YLR342W, strain FKS1 (second series), hits give low values 1.08 | S. cerevisiae deletion strains, locus YLR342W, strain FKS1, hits give low values 0.99 | S. cerevisiae deletion strains, locus YLR357W, strain rsc2, hits give low values 0.987 | S. cerevisiae deletion strains, locus YLR370C, strain arc18, hits give low values 0.989 | S. cerevisiae deletion strains, locus YLR371W, strain rom2, hits give low values 1.01 | S. cerevisiae deletion strains, locus YLR384C, strain iki3, hits give low values 1 | S. cerevisiae deletion strains, locus YLR418C, strain cdc73, hits give low values 0.909 | S. cerevisiae deletion strains, locus YML016C, strain PPZ1, hits give low values 0.993 | S. cerevisiae deletion strains, locus YML032C, strain rad52, hits give low values 1.03 | S. cerevisiae deletion strains, locus YML120C, strain ndi1, hits give low values 0.979 | S. cerevisiae deletion strains, locus YML124C, strain tub3, hits give low values 0.995 | S. cerevisiae deletion strains, locus YMR058W, strain fet3, hits give low values 0.995 | S. cerevisiae deletion strains, locus YMR078C, strain ctf18, hits give low values 0.999 | S. cerevisiae deletion strains, locus YMR125W, strain sto1, hits give low values 0.987 | S. cerevisiae deletion strains, locus YMR129W, hits give low values 0.998 | S. cerevisiae deletion strains, locus YMR205C, strain PFK2, hits give low values 0.983 | S. cerevisiae deletion strains, locus YMR223W, strain ubp8, hits give low values 1.04 | S. cerevisiae deletion strains, locus YMR231W, strain pep5, hits give low values 0.998 | S. cerevisiae deletion strains, locus YMR263W, strain SAP30, hits give low values 0.966 and 1 | S. cerevisiae deletion strains, locus YMR307W, strain GAS1, hits give low values 1.06 | S. cerevisiae deletion strains, locus YNL067W, strain RPL9B, hits give low values 0.976 | S. cerevisiae deletion strains, locus YNL071W, strain lat1, hits give low values 0.993 | S. cerevisiae deletion strains, locus YNL128W, strain TEP1, hits give low values 0.946 and 1.02 | S. cerevisiae deletion strains, locus YNL153C, strain GIM3, hits give low values 0.962 | S. cerevisiae deletion strains, locus YNL175C, strain NOP13, hits give low values 0.998 | S. cerevisiae deletion strains, locus YNL183C, strain NPR1, hits give low values 0.971 | S. cerevisiae deletion strains, locus YNL197C, strain WHI3, hits give low values 1.02 | S. cerevisiae deletion strains, locus YNL209W, strain ssb2, hits give low values 0.992 | S. cerevisiae deletion strains, locus YNL224C, strain SQS1, hits give low values 1.01 | S. cerevisiae deletion strains, locus YNL233W, strain BNI4, hits give low values 0.98 | S. cerevisiae deletion strains, locus YNL248C, strain rpa49, hits give low values 0.982 | S. cerevisiae deletion strains, locus YNL250W, strain rad50, hits give low values 0.995 | S. cerevisiae deletion strains, locus YNL271C, strain bni1, hits give low values 0.996 | S. cerevisiae deletion strains, locus YNL298W, strain CLA4, hits give low values 0.99 | S. cerevisiae deletion strains, locus YNL307C, strain MCK1, hits give low values 0.999 | S. cerevisiae deletion strains, locus YNL322C, strain KRE1 (second series), hits give low values 1 | S. cerevisiae deletion strains, locus YNL322C, strain KRE1, hits give low values 0.978 | S. cerevisiae deletion strains, locus YNR049C, strain mso1, hits give low values 0.996 | S. cerevisiae deletion strains, locus YNR052C, strain pop2, hits give low values 0.992 | S. cerevisiae deletion strains, locus YOL006C, strain TOP1, hits give low values 0.951 | S. cerevisiae deletion strains, locus YOL012C, strain htz1 0.652 | S. cerevisiae deletion strains, locus YOL147C, strain pex11, hits give low values 0.996 | S. cerevisiae deletion strains, locus YOR001W, strain rrp6, hits give low values 0.964 | S. cerevisiae deletion strains, locus YOR061W, strain CKA2, hits give low values 0.958 | S. cerevisiae deletion strains, locus YOR069W, strain VPS5, hits give low values 0.993 | S. cerevisiae deletion strains, locus YOR070C, strain gyp1, hits give low values 0.997 | S. cerevisiae deletion strains, locus YOR080W, strain dia2, hits give low values 0.999 | S. cerevisiae deletion strains, locus YOR083W, strain WHI5 (second series), hits give low values 1.01 | S. cerevisiae deletion strains, locus YOR083W, strain WHI5, hits give low values 0.978 | S. cerevisiae deletion strains, locus YOR106W, strain vam3, hits give low values 0.987 | S. cerevisiae deletion strains, locus YOR136W, strain idh2, hits give low values 1.01 | S. cerevisiae deletion strains, locus YOR144C, strain elg1, hits give low values 0.99 | S. cerevisiae deletion strains, locus YOR184W, strain ser1, hits give low values 1.05 | S. cerevisiae deletion strains, locus YOR265W, strain rbl2, hits give low values 0.989 | S. cerevisiae deletion strains, locus YOR270C, strain vph1, hits give low values 0.991 | S. cerevisiae deletion strains, locus YOR290C, strain snf2, hits give low values 0.958 | S. cerevisiae deletion strains, locus YOR316C, strain cot1, hits give low values 0.985 | S. cerevisiae deletion strains, locus YPL051W, strain arl3, hits give low values 0.999 | S. cerevisiae deletion strains, locus YPL055C, strain LGE1, hits give low values 0.935 | S. cerevisiae deletion strains, locus YPL078C, strain atp4, hits give low values 0.983 | S. cerevisiae deletion strains, locus YPL106C, strain sse1, hits give low values 0.979 | S. cerevisiae deletion strains, locus YPL240C, strain hsp82, hits give low values 0.989 | S. cerevisiae deletion strains, locus YPL241C, strain CIN2, hits give low values 1 | S. cerevisiae deletion strains, locus YPL256C, strain CLN2, hits give low values 0.946 | S. cerevisiae deletion strains, locus YPR119W, strain clb2, hits give low values 0.993 | S. cerevisiae deletion strains, locus YPR141C, strain kar3, hits give low values 0.968 | S. cerevisiae deletion strains, locus YPR163C, strain tif3, hits give low values 0.991 | S. cerevisiae deletion strains, locus YPR167C, strain met16, hits give low values 0.983 | S. cerevisiae deletion strains, strain wtn01, hits give low values 0.974 | S. cerevisiae strains, strain wild type, hits give low values 0.991
